Results taken from PubChem BioAssay (NCI).
About 83,000 compounds went through this panel and 20% of them were active in at least one assay; those are over-represented in the sample as a whole.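 Single-concentration screen, 48 h exposure, 96-well plates. Endpoint: percent growth. Below 10 = active.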 Activity calls are given as the source filed them.

Legend:
Assay in all cases: NCI-60 one-dose screen, 48 h (100 = growth as untreated, 0 = no growth, -100 = all killed)
Conditions in all cases: 10 µM unless noted
SK-MEL-2 melanoma = test system: SK-MEL-2 melanoma
EKVX NSCLC = test system: EKVX NSCLC
SN12C renal = test system: SN12C renal
UO-31 renal = test system: UO-31 renal
TK-10 renal = test system: TK-10 renal
ACHN renal = test system: ACHN renal
CAKI-1 renal = test system: CAKI-1 renal
CCRF-CEM leukemia = test system: CCRF-CEM leukemia
MOLT-4 leukemia = test system: MOLT-4 leukemia

Measured: growth

CCCCCCCCCCCCCCCC[N+]1(C)CCN(SN2CC[N+](C)(CCCCCCCCCCCCCCCC)CC2)CC1
inactive: SK-MEL-2 melanoma 95.9% | EKVX NSCLC 82.3% | SN12C renal 72.5% | UO-31 renal 76.9% | TK-10 renal 53.3% | ACHN renal 66.2% | CAKI-1 renal 43.4% | CCRF-CEM leukemia 48.1% | MOLT-4 leukemia 57.1%

CC(=O)c1cc2c(N)c(C(=O)Nc3cccc4ccncc34)sc2nc1C
inactive: SK-MEL-2 melanoma 78% | EKVX NSCLC 91.5% | SN12C renal 99.9% | UO-31 renal 88.2% | TK-10 renal 99% | ACHN renal 102% | CAKI-1 renal 93.1% | CCRF-CEM leukemia 101% | MOLT-4 leukemia 88.7%

CC1(C)CC(=O)C2=C(C1)N(c1ccc(F)cc1F)C(N)=C(C#N)C2c1cc(Br)ccc1F (stereo unspecified)
inactive: SK-MEL-2 melanoma 94% | EKVX NSCLC 94.8% | SN12C renal 96.6% | UO-31 renal 81.3% | TK-10 renal 104% | ACHN renal 94.9% | CAKI-1 renal 92.4% | CCRF-CEM leukemia 91.8% | MOLT-4 leukemia 88.9%

CN1CCN(C(=O)[C@]23CCC(C)(C)C[C@H]2C2=CC[C@@H]4[C@@]5(C)C/C(=C/c6ccncc6)C(=O)C(C)(C)[C@@H]5CC[C@@]4(C)[C@]2(C)CC3)CC1
active: MOLT-4 leukemia 2.92%
inactive: SK-MEL-2 melanoma 78.2% | EKVX NSCLC 80.2% | SN12C renal 49.9% | UO-31 renal 37.3% | TK-10 renal 77.1% | ACHN renal 65.1% | CAKI-1 renal 75.4% | CCRF-CEM leukemia 19.7%

COc1cc(NC(C)CCCNC(=O)CCC(=O)NCCCNCCCCCCCCCCNCCCNC(=O)CCC(=O)NCCCC(C)Nc2cc(OC)cc3cccnc23)c2ncccc2c1 (stereo unspecified)
inactive: SK-MEL-2 melanoma 93.4% [8 µM] | EKVX NSCLC 73.7% [8 µM] | SN12C renal 41.3% [8 µM] | UO-31 renal 96.3% [8 µM] | TK-10 renal 100% [8 µM] | ACHN renal 96.7% [8 µM] | CAKI-1 renal 97.3% [8 µM] | CCRF-CEM leukemia 66.6% [8 µM] | MOLT-4 leukemia 76.8% [8 µM]

CCCCCN1C=C/C(=C\C(=O)n2ccc3ccccc32)c2ccccc21
inactive: SK-MEL-2 melanoma 96.9% | EKVX NSCLC 69.3% | SN12C renal 89.9% | UO-31 renal 49.4% | TK-10 renal 110% | ACHN renal 93.5% | CAKI-1 renal 70.6% | CCRF-CEM leukemia 94.6% | MOLT-4 leukemia 90%

Cc1cc(C(=O)/C=C/c2ccc[nH]2)ccc1-n1ccc(C(F)(F)F)n1
inactive: SK-MEL-2 melanoma 96.5% | EKVX NSCLC 87.4% | SN12C renal 63.4% | TK-10 renal 95.6% | ACHN renal 98.9% | CAKI-1 renal 83.8% | CCRF-CEM leukemia 13.1% | MOLT-4 leukemia 70.6%
active: UO-31 renal -92.1%

N#CC(C#N)=Cc1cc2ccccc2nc1Oc1ccc(C(F)(F)F)cc1
active: CCRF-CEM leukemia 0.288%
inactive: SK-MEL-2 melanoma 103% | EKVX NSCLC 84.1% | SN12C renal 91.9% | UO-31 renal 43.8% | TK-10 renal 114% | ACHN renal 88.7% | CAKI-1 renal 67.7% | MOLT-4 leukemia 54.8%

C=C1C(=O)O[C@H]2[C@H]1CC/C(CNC(=O)/C=C/c1ccccc1)=C\CC[C@@]1(C)O[C@@H]21
inactive: SK-MEL-2 melanoma 40.8%
active: EKVX NSCLC -16.2% | SN12C renal -32.1% | UO-31 renal -85.2% | TK-10 renal -47.1% | ACHN renal -34.5% | CAKI-1 renal -88.1% | CCRF-CEM leukemia 1.78% | MOLT-4 leukemia -26.4%

Cc1cccc(NC(=O)Nc2ccc(-n3cnc4cc(-c5ccc(O)cc5)ccc43)cc2)c1
inactive: SK-MEL-2 melanoma 18.1% | EKVX NSCLC 35.8% | SN12C renal 23% | UO-31 renal 27.2% | TK-10 renal 21.8% | ACHN renal 16.1% | CAKI-1 renal 35% | CCRF-CEM leukemia 17.8% | MOLT-4 leukemia 13.1%

Cc1cc2c(C(=O)NCC#N)cccc2n1-c1nc2c(c(NCc3ccccc3)n1)CCCC2
active: SK-MEL-2 melanoma -44.7% | EKVX NSCLC -18.8% | SN12C renal -67.9% | UO-31 renal -84.3% | TK-10 renal -17.7% | ACHN renal -4.35% | CAKI-1 renal -2.84% | CCRF-CEM leukemia 7.4% | MOLT-4 leukemia -15.6%

O=S(=O)(Nc1ccc(-n2cnc3cc(-c4ccc(O)cc4)ccc32)cc1)c1ccccc1
inactive: SK-MEL-2 melanoma 83.2% | EKVX NSCLC 98.4% | SN12C renal 73.4% | UO-31 renal 51.3% | TK-10 renal 113% | ACHN renal 80.6% | CAKI-1 renal 68.7% | CCRF-CEM leukemia 69.9% | MOLT-4 leukemia 71.7%

S=c1cc(S)c2cc(Br)ccc2[nH]1
inactive: SK-MEL-2 melanoma 93.9% | EKVX NSCLC 105% | SN12C renal 98.8% | UO-31 renal 86.8% | TK-10 renal 125% | ACHN renal 90.4% | CAKI-1 renal 101% | CCRF-CEM leukemia 100% | MOLT-4 leukemia 98.7%

O=[N+]([O-])CC(c1ccccc1)c1c[nH]c2ccccc12 (stereo unspecified)
inactive: SK-MEL-2 melanoma 22.8% | EKVX NSCLC 67% | SN12C renal 52.8% | UO-31 renal 67.3% | TK-10 renal 69.7% | ACHN renal 71.1% | CAKI-1 renal 42% | CCRF-CEM leukemia 46.9% | MOLT-4 leukemia 27.4%
